Wnt act = Wnt/beta-catenin pathway activation. hit rate 1.2% among 300,000. activation, % at 9.35 µM. Wnt/beta-catenin reporter cell assay, activator, plate reader; in the data active means activation above about 30%, passing the limit was not always enough;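 further: 0% = neutral control wells and 100% = positive control wells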
MITF TRPM1 HTS = increases MITF-driven TRPM1 promoter luciferase signal; hit rate 0.75% among 300,000; activation, % at 12.5 µM; SK-MEL-5 TRPM1-promoter luciferase, 24 h; % of positive control, neutral wells = 0;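 active means mean activation of at least 80% with every replicate also reaching 80%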;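 further: 0% = neutral control wells and 100% = parthenolide positive control wells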
PAX8 inh HTS = PAX8 transcriptional activity inhibition; AID 652154; inhibition, % at 12.6 µM; RMG-I TPO-luciferase reporter, SteadyGlo, 24 h; hit rate 1.2% among 360,000;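 active means mean replicate inhibition at least 60% with every replicate also reaching 60%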;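 further: luciferase light reporting Pax8 driven TPO promoter activity; plate controls were median of neutral control wells for no effect and mitoxantrone controls for full effect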
EWS-Fli block = blocks EWS/Fli oncoprotein-driven transcription; A673 NR0B1-luciferase reporter, viability-normalised; hit rate 0.67% among 350,000; AID 651661; inhibition, % at 12.6 µM;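 active means mean inhibition of at least 50% after viability correction, with every replicate also passing that limit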;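 further: firefly luciferase signal divided by Alamar Blue viability fluorescence both relative to DMSO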
TRPM1 prom inh = inhibitors of MITF-driven TRPM1 promoter in melanoma cells; hit rate 0.83% among 330,000; SK-MEL-5 TRPM1 promoter luciferase, 24 h; AID 488899; inhibition, % at 12.5 µM;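 active means mean inhibition across replicates of 60% or more, whatever share of single replicates reaches that level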
esBAF inh = blocks esBAF chromatin remodeling in mouse ES cells. reporter increase, % at 12.5 µM. hit rate 2% among 350,000. AID 602393. Bmi1-luciferase knock-in reporter, 24 h; 100% = twice the neutral-well signal; in the data active means activation above about 40%;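 further: 0% = median of the plate's neutral control wells and 100% = double that signal; a rise in the Bmi1 reporter signal indicates esBAF inhibition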
* marks the source's active call; other numbers are inactive results; ? = inconclusive; . = no result given; ! = repeats disagree. Rows were chosen to be rich in hits. Some 4% of all compounds tested hit in one or more screens of this group.

SMILES	Wnt act	MITF TRPM1 HTS	PAX8 inh HTS	EWS-Fli block	TRPM1 prom inh	esBAF inh
C[C@@H]1CN([C@H](C)CO)S(=O)(=O)c2ccc(-c3cccc(C(=O)N(C)C)c3)cc2O[C@H]1CN(C)C(=O)Nc1ccccc1	.	.	-8.2	-4.0	.	-2.5
O=C1/C(=C/c2ccc(F)cc2)SC(=S)N1CC(=O)N1CCCCC1c1cccnc1 (stereo unspecified)	3.9	-11.9	69.6*	6.4	6.8	-0.1
CCCCn1nnc(NC(=O)c2cc3ccccc3o2)n1	.	?	.	.	-89.9	59.1*
O=C(Nc1nc2cc3c(cc2s1)OCO3)C1=COCCO1	-1.9	-82.9	33.5	80.3*	82.9*	-74.6
CO[C@@H]1CN(C)C(=O)c2ccc(NS(=O)(=O)c3ccc(F)cc3)cc2OC[C@@H](C)NC[C@@H]1C	.	.	7.9	-2.1	.	-2.9
CCN1CCN(Cc2ccc(NC(=O)c3cc(NC(=O)c4cnn(-c5ccccc5)c4N)cc(OC)c3)cc2C(F)(F)F)CC1	-4.8	-76.5	-1.7	61.3*	79.3*	-73.4
CCCCc1cc(=O)oc2c(CN(C)C)c(O)ccc12	-7.4	-3.1	.	.	-0.2	-0.1
O=C(CCS(=O)(=O)c1cccc2nsnc12)NC1CCCCC1	.	14.5	.	.	-13.1	2.7
CN(Cc1ccccc1)c1ncnc2c1cnn2-c1ccccc1	25.7	85.4*	.	-61.8	-82.0	40.0
CC=Cc1ccc2n(c1=O)C[C@H]1[C@H](CO)[C@@H](C(=O)NCCC)N(C(=O)c3cccnc3)[C@@H]21 (mixture of isomers)	.	.	.	-4.0	.	.
COc1ccc(NC(=O)N(C)C[C@@H]2OCc3ccccc3-c3c(n(C)c4ccccc34)C(=O)N([C@@H](C)CO)C[C@@H]2C)c(OC)c1	.	.	15.1	-9.1	.	16.8
Cc1cccc2nc(CSc3ccc(Cl)cc3)cn12	13.2	101.1*	-175.5	-73.8	-101.5	75.7*
CO[C@@H]1CN(C)C(=O)c2ccc(NC(=O)Cc3ccccc3)cc2OC[C@H](C)N(C(C)=O)C[C@H]1C	.	.	.	-8.4	.	-3.5
O=C(COc1ccc(Br)cc1CO)Nc1ccccc1	31.0*	.	-104.6	.	-45.6	56.1*
CNC(=O)c1nnsc1S(=O)(=O)c1ccc(Cl)cc1	-6.2	-84.5	107.5*	57.7*	85.1*	9.6
COc1ccc(CNS(=O)(=O)c2cc(Cl)ccc2N2CC[C@@H](O)C2)cc1	-5.4	.	45.7	54.9*	.	.
COc1ccc(N2CCN(C(=O)c3ccc(CNS(=O)(=O)c4ccc(C)cc4)cc3)CC2)cc1	-1.6	-6.5	19.1	11.7	10.4	8.0
CCc1nc(-c2ccc(-c3ccc(OC)cc3)nc2OC)no1	56.0*	12.5	-138.2	.	-19.4	10.1
CCCC(=O)Nc1ccc2c(c1)C(=O)N(C)C[C@@H](OC)[C@H](C)CN(C(C)=O)[C@@H](C)CO2	.	.	.	-1.1	.	-9.6
CC(=O)c1sc(NCc2ccccc2)nc1C	4.6	28.4	2.1	-23.9	-27.3	21.5
COc1cc(C)c(NC(=O)COc2ccc3c(c2)CCC3)cc1OC	2.0	-4.4	2.9	-4.7	4.2	-2.2
Oc1ccccc1-c1nnc(COc2ccccc2)o1	17.8	70.5	-38.5	-56.8	-69.0	?
C[C@@H]1CCCCO[C@H](CN(C)Cc2ccc(C(F)(F)F)cc2)[C@@H](C)CN([C@@H](C)CO)C(=O)c2cc(NS(=O)(=O)c3ccc(Cl)cc3)ccc2O1	.	.	112.8*	16.8	.	-1.6
O=C(C1=C[C@@H](c2ccc3c(c2)OCO3)C[C@@H](OCc2ccc(CO)cc2)O1)N1CCN(Cc2ccccc2)CC1	.	.	-0.6	-2.6	.	.
CC(C)(C)c1ccc(C(=O)N2CCCC2)s1	6.4	11.8	-35.5	-59.9	-14.1	46.6*
SMILES	Wnt act	MITF TRPM1 HTS	PAX8 inh HTS	EWS-Fli block	TRPM1 prom inh	esBAF inh
N/C(=N\N=C\c1ccc(Br)o1)c1nonc1N	22.6	118.2*	-245.8	-91.8	-114.3	.
O=C(COc1cccnc1[N+](=O)[O-])Nc1cccc(Br)c1	22.9	76.4	.	-58.3	-65.7	63.5*
CCCNC(=O)C[C@@H]1C[C@@H]2c3cc(NC(=O)NC4CCCCC4)ccc3O[C@@H]2[C@@H](CO)O1	.	.	-22.8	-2.4	.	-3.8
C[C@H]1CN([C@@H](C)CO)C(=O)Cc2cc(NC(=O)Cc3ccccc3)ccc2O[C@@H]1CN(C)Cc1ccc2c(c1)OCO2	.	.	18.3	3.3	.	2.9
COc1ccc(C(=O)NCCc2cc3ccc(C)c(C)c3[nH]c2=O)cc1OC	-1.6	-3.8	-11.8	-10.5	5.8	.
CO[C@@H]1CC[C@@H]2CCOc3c(C#N)cccc3C(=O)N(C)[C@@H](C)C(=O)N(C)C[C@H]1O2	.	.	-12.1	2.6	.	-5.6
CN(C)CCNc1ccc(CO)c2sc3ccc(O)cc3c(=O)c12	-9.3	.	95.8*	43.1	85.2*	.
O=C(N[C@H]1CC[C@@H](CCNS(=O)(=O)c2ccc(F)cc2)O[C@H]1CO)C1CCCC1	.	.	4.6	1.6	.	2.7
O=S(=O)(NCc1ccc(Cl)c(Cl)c1)c1cc(Cl)ccc1N1CC[C@@H](O)C1	-0.5	.	17.7	-4.8	.	.
Nc1nc(-c2nc3ccccc3[nH]2)cs1	56.1*	.	.	.	-33.4	31.9
O=C(Nc1ccc(N2CCN(Cc3ccccc3F)CC2)cc1)c1ccc([N+](=O)[O-])o1	-11.6	-98.1	.	52.3*	98.4*	.
COc1ccc(NC(=O)Nc2ccc3c(c2)[C@@H]2C[C@@H](CC(=O)N4CCc5ccccc5C4)O[C@H](CO)[C@@H]2O3)cc1	.	.	71.3*	-6.0	.	10.1
COc1ccccc1-c1ccc([C@H]2[C@@H](CO)N(C(=O)NC3CCCC3)[C@H]2C#N)cc1	.	.	-38.4	4.6	.	.
C[C@H](CO)N1C[C@H](C)[C@H](CN(C)S(=O)(=O)c2ccc(F)cc2)Oc2c(NC(=O)Nc3cccc4ccccc34)cccc2C1=O	.	.	.	4.3	.	3.6
COc1ccc(-c2csc(Nc3cccc(C)n3)n2)cc1C	37.3*	.	-80.1	-120.1	-73.4	44.8*
COc1ccc(-c2nnc(SCC(C)C)o2)cc1	42.4*	57.4	-167.4	-22.9	-56.6	.
O=C(Nc1ccc(OCC(=O)N2CCOCC2)cc1)Nc1cccc(Cl)c1	0.1	1.0	-8.2	-20.1	0.6	.
O=C(CSc1nc(-c2ccc(F)cc2)cs1)N1CCOCC1	.	69.0	.	.	-72.2	65.7*
C=CCn1c(SCC(N)=O)nc2scc(-c3ccc(C)o3)c2c1=O	47.6*	25.5	-98.9	-80.3	-16.2	.
COc1ccccc1C(=O)NCCC(=O)NC1CCCCC1C (stereo unspecified)	-1.7	-2.7	-6.1	3.3	0.5	-4.1
Cc1ccc(C(=O)NN=CC(=O)c2ccccc2)c(C)c1	34.4*	60.8	-182.9	-7.7	-58.6	-31.4
COc1ccc(S(=O)(=O)Nc2ccc3c(c2)CC(=O)N([C@@H](C)CO)C[C@@H](C)[C@H](CN(C)Cc2ccc(-c4ccccc4)cc2)O3)cc1	.	.	95.2*	-8.8	.	1.9
O=C(c1ccncc1)N1CC2(C1)[C@H](c1ccccc1)[C@H](CO)N2Cc1ccccn1	.	.	7.1	10.4	.	.
Cc1ccc(S(=O)(=O)Nc2cccc3c2O[C@H](CN(C)Cc2ccc(C(F)(F)F)cc2)[C@@H](C)CN([C@H](C)CO)C3=O)cc1	.	.	.	-2.2	.	0.3
Cc1ccc(NC(=O)c2ccc(S(=O)(=O)N(C)c3ccccc3)cc2)cc1S(=O)(=O)N1CCOCC1	-3.2	-2.9	64.6*	27.4	3.4	-16.3

From PubChem
